# Sampled rows, rich in hits. Any-hit rate of the full collection: about 3.4%.
# Sm TGR block – blocks Schistosoma mansoni thioredoxin glutathione reductase; AID 485364; Q962Y6; purified TGR, DTNB reduction, TNB absorbance 405 nm; actives 3% (n = 360,000); Potency, µM (top dose mostly 114 µM), hits mostly inhibitors; further: nearly all actives have a fitted effect of over 60% in size
#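 First, TGR (20 nM dispensed) and NADPH were mixed with compound. Second, a 15 min room-temperature incubation followed. Third, further NADPH and then DTNB were added to start the reaction. Finally, TNB absorbance was monitored kinetically.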
# Giardia FBPA inh – inhibitors of Giardia lamblia fructose-1,6-bisphosphate aldolase; actives 0.71% (n = 290,000); A8B2U2; Potency, µM (doses to about 59.6 µM), usual class: inhibitors; purified Giardia FBPA; further: nearly all actives have a fitted effect of over 55% in size
# Target sequence (A8B2U2 whole entry, looked up): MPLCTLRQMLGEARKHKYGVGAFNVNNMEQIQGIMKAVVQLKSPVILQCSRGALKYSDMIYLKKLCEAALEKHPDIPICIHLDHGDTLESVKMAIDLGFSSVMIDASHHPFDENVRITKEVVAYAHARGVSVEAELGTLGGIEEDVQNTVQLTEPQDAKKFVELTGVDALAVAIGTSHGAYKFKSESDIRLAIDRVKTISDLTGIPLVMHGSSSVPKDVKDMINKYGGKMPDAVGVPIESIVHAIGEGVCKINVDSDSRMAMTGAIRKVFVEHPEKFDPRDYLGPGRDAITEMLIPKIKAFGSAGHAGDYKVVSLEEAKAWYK
#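 40 nM FBPA preincubated 10 min at RT with compound (up to 57.5 uM final), then substrate plus GAPDH/TPI/NAD/arsenate coupling and diaphorase/resazurin added. Fluorescence read after 20 min at RT, 525/598 nm.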
# AmpC no deterg – inhibitors of E. coli AmpC beta-lactamase without detergent; P00811; AmpC nitrocefin hydrolysis, absorbance 480 nm, 0.0001% Triton; actives 0.52% (n = 330,000); Potency, µM (series often up to 57.1 µM), actives largely listed as inhibitors; AID 485341; further: nearly all actives have a fitted effect of over 20% in size
# Target sequence (P00811 whole entry, looked up): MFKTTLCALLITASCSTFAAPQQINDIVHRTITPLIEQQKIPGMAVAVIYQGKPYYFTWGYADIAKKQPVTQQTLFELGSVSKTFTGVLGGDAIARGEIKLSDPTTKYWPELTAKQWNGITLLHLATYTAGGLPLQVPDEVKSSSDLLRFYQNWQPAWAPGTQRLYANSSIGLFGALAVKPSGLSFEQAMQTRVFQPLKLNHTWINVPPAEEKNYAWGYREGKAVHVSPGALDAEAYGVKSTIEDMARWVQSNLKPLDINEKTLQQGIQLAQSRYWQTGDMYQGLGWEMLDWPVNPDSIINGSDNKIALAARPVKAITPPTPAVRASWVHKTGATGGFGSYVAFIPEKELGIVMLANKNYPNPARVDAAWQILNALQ
#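 20 mM phosphate pH 7.0 + 0.01% (detergent screen) or 0.0001% Triton X-100; 5.3 nM AmpC reagent; cpd preinc 15 min RT; nitrocefin (800 uM stock) to start; A480 q20 s × 4 min; Activity was normalised to no-enzyme and no-compound control wells.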
# RE007 growth inh – less growth of the S. pombe RE007 Vpr strain | S. pombe RE007 Vpr strain, BacTiter-Glo ATP luminescence, 24 h | Potency, µM (doses to about 92.2 µM), actives largely listed as inhibitors | actives 0.21% (n = 360,000) | AID 651644; active means well fitted falling curve with a large enough effect; inconclusive means small, poorly fitted or top-dose-only effect; inactive means no such curve, though single readings can be large or run the other way; further: nearly all actives have a fitted effect of over 50% in size
#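 Fission yeast RE007 carrying one integrated HIV-1 vpr copy, seeded at OD 0.01 in PMG+AL medium with 23 nL pinned compound. Grown 24 h at 30 degrees; viability read by BacTiter-Glo luminescence after 5 min.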
# AmpC inh detg – blocks E. coli AmpC beta-lactamase in detergent assay | actives 0.041% (n = 370,000) | Potency, µM (doses to about 114 µM), usual class: inhibitors | AmpC hydrolysis of nitrocefin, absorbance 480 nm, 0.01% Triton | P00811; further: nearly all actives have a fitted effect of over 25% in size
#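 AmpC (5.3 nM in the dispensed reagent) in 20 mM phosphate pH 7.0 with 0.01% (detergent screen) or 0.0001% Triton X-100 was preincubated with compounds for 15 min at room temperature. Nitrocefin was then added from an 800 uM solution, and hydrolysis was followed at 480 nm.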
# Numbers stand for hits; 0 = inactive; ? = inconclusive; - = not tested or not shown. Unless noted, the call rests on the fitted dose curve; in most records, active means well fitted curve in the direction sought with a large enough effect; inconclusive means small, poorly fitted or top-dose-only effect, or another doubt; inactive means no such curve, though single readings can be large; an effect the other way counts as inactive or inconclusive.
SMILES,Sm TGR block,Giardia FBPA inh,AmpC no deterg,RE007 growth inh,AmpC inh detg
CCn1c(C)[n+](CC)c2ccc(S(=O)(=O)N(C)C)cc21,-,0,0,0,0
COc1cccc(-c2nccc(NC3CCNCC3)n2)c1,-,0,-,-,-
Cc1ccc(C(=O)Nc2cccc(S(=O)(=O)N3CCCCC3)c2)cc1[N+](=O)[O-],0,-,0,0,0
O=C(c1ccc(S(=O)(=O)N2CCCCC2)cc1)N1CCCc2ccccc21,0,0,0,0,0
COC(=O)c1ccc(C2c3c(oc4ccccc4c3=O)C(=O)N2CCCN2CCOCC2)cc1 (centres undefined),25µM,0,0,0,0
Cc1nc2ccc(Cl)cc2nc(C)/c1=N\O,?,14µM,0,0,?
Cc1ccc(C2C(C(=O)c3sc(C)nc3C)=C(O)C(=O)N2CCN2CCOCC2)o1 (centres undefined),39.8µM,0,0,0,0
CC(C)Oc1ccc(C(=O)O)c(C(=O)O)c1,0,0,0,0,0
Cc1cc(N2C(=O)C=CC2=O)c([N+](=O)[O-])cc1C,0.71µM,0,0,?,0
CC(C)CCn1nnnc1C(c1ccc(F)cc1)N1CCN(C(=O)c2ccco2)CC1 (centres undefined),0,0,0,0,0
CN(C)c1ccc(/C=C/C=C/c2sc3ccccc3[n+]2C)cc1,0,0,0,?,0
Cc1ccc(-c2cc(C(=O)N3CCCC(C(F)(F)F)C3)c3ccccc3n2)o1 (centres undefined),28µM,-,0,0,0
CCOC(=O)/C(=C\c1cccnc1)C(=O)c1cc(C(C)=O)c(Nc2ccccc2)s1,20µM,0,0,0,0
COc1ccc(-c2nc3c(c(SCC(=O)N4CCCCC4)n2)Cc2cc(Cl)ccc2O3)cc1,0,-,-,-,0
O=C(O)c1ccccc1NC(c1ccccc1)c1ccc2cccnc2c1O (centres undefined),-,-,-,0,-
COC(=O)c1ccc(CS(=O)(=O)c2ccc(C)cc2)o1,11.2µM,0,0,0,0
Cc1ccc(-n2ccnc(NCc3ccccc3)c2=O)cc1C,0,-,-,-,0
COC(=O)c1ccc(C(=O)OC)c(NC(=S)N2CCC(C)CC2)c1,0,0,0,0,?
COCCCn1c(CCC(=O)O)ccc1-c1cccs1,8.91µM,0,0,0,0
CCOc1ccc(NC(=O)C(=O)c2cc(C)n(-c3cc(C)cc(C)c3)c2C)cc1,0,-,-,-,0
Cc1ccc(S(=O)(=O)NN2C(=O)/C(=C\c3ccc(Cl)cc3)SC2=S)cc1,0,-,0,0,0
Cc1ccc(OCCNC(=O)/C=C/c2ccco2)cc1C,1.1µM,0,0,0,0
O=C(NNC(=O)c1ccccc1O)c1ccc(NS(=O)(=O)c2ccc(F)cc2)cc1,0,-,0,0,0
CCCCc1c(-c2cccc(Cl)c2)ncn1CCc1ccccc1OC,-,-,-,45µM,-
CCCC(=O)Nc1nnc(S(=O)(=O)N(C)Cc2ccco2)s1,4.5µM,0,0,0,0
SMILES,Sm TGR block,Giardia FBPA inh,AmpC no deterg,RE007 growth inh,AmpC inh detg
O=[N+]([O-])c1cc([N+](=O)[O-])c2cc3ccccc3nc2c1,3.5µM,0,0,?,0
Cc1ccc(-n2nc(C)c3c(C)c(CCC(=O)NCc4ccc(Cl)cc4)c(C)nc32)cc1,0,-,-,-,0
O=c1c(C(c2ccc(F)cc2)c2c(O)nc3n(c2=O)CCCS3)c(O)nc2n1CCCS2,1.78µM,0,0,0,0
COc1cc(NC(=O)Cn2nnc(-c3ccccc3N)n2)cc(OC)c1,0,0,20µM,0,0
O=S(=O)(CCSc1nc2ccccc2o1)c1nc2ccccc2s1,0.71µM,0,0,0,0
COc1ccc(CCNC(=S)NCCc2c[nH]c3ccccc23)cc1,0,0,0,0,0
Cc1ccc(CN2CCN(/N=C\C(Br)=C\c3ccccc3)CC2)cc1,0,0,0,0,0
CN(C)S(=O)(=O)c1cccc(NC(=S)NCCCn2ccnc2)c1,50.1µM,0,0,0,0
O=[N+]([O-])c1cc(-c2csc(NCCc3nc4cc(Cl)c(Cl)cc4n3CCCO)n2)ccc1Cl,-,-,-,0,-
CCN(CC)CCN1C(=O)C(O)=C(C(=O)c2ccc(C)o2)C1c1ccccn1 (centres undefined),-,-,-,0,-
CCN(CC)C(=O)Cn1c(=O)n(Cc2ccc(C(=O)NCCCOC)cc2)c(=O)c2ccccc21,0,-,-,-,0
COc1ccc(CNS(=O)(=O)c2c(C)[nH]c(C)c2C(=O)N2CCCCC2)cc1,0,0,0,0,0
CN(C)C(=O)Nc1ccccc1CC[N+](=O)[O-],0,0,0,0,0
CCCNC(=O)c1nnsc1S(=O)(=O)c1ccc(Cl)cc1,0.32µM,0,0,11µM,0
O=C(N/N=C/c1cccs1)c1c[nH]c2ccccc12,0,0,0,0,?
O=C(NCc1ccco1)C1CCN(C(=O)c2ccc([N+](=O)[O-])cc2)CC1,25µM,0,0,0,0
COc1ccc(NC(=O)C2C3C=CC(C3)C2C(=O)NCc2ccco2)c(OC)c1 (centres undefined),0,0,0,0,0
Cc1nc2cnc(N3CCOCC3)nc2n(C)c1=O,-,0,-,-,-
O=C(NCc1ccco1)/C(=C\c1ccc(F)cc1)NC(=O)c1ccco1,32µM,0,0,0,0
CCOC(=O)c1cc(-c2ccc(/C=C3/C(=O)NC(=O)C(C#N)=C3C)o2)ccc1Cl,7.9µM,?,0,?,0
O=C(COC(=O)c1cc(S(=O)(=O)N2CCOCC2)ccc1F)NC1CCCCC1,0,-,0,0,0
Cc1ccccc1N1C(=O)CC(N2CCC(C(N)=O)CC2)C1=O (centres undefined),22.4µM,0,0,0,?
O=[N+]([O-])c1cccc(CN2CCN(Cc3ccco3)CC2)c1,0,?,0,0,0
CCOC(=O)Nc1nnc(-c2ccccc2OC)s1,0,0,0,0,0
Cc1ccc(NC2=C/C(=N\S(=O)(=O)c3cccs3)c3ccccc3C2=O)c(C)c1,0,?,?,0,0
SMILES,Sm TGR block,Giardia FBPA inh,AmpC no deterg,RE007 growth inh,AmpC inh detg
COc1cccc(CNC(=O)C(=O)NCC(c2ccco2)S(=O)(=O)c2ccccc2)c1 (centres undefined),0,-,-,-,0
c1ccc(-c2nnc(-c3ccco3)o2)cc1,0,0,0,0,0
COc1ccc(OC)c(NC(=O)C(Sc2ccccc2)c2ccccc2)c1 (centres undefined),0,0,0,0,0
COc1ccc(-c2cc(C(F)(F)F)n3ncc(C(=O)NCc4ccco4)c3n2)cc1,45µM,0,0,?,0
CCOc1ccc(-n2c(C)cc(C(=O)CCl)c2C)cc1,4.5µM,0,0,?,0
Cc1c(C(=O)Oc2cccc3cccnc23)oc2ccccc12,0,?,0,40µM,0
CCOc1ccc(C2c3c(oc4cc(C)c(C)cc4c3=O)C(=O)N2CCCN2CCOCC2)cc1 (centres undefined),0,0,0,0,0

# Source: PubChem BioAssay (National Center for Advancing Translational Sciences (NCATS))
